TGFb SMAD3 inh = qHTS for Inhibitors of TGF-b | HepG2 CAGA-GFP TGF-b/SMAD3 reporter, GFP fluorescence, 18 h; TGF-beta stimulated, 500 pg/mL final | AID 588855, 2011 | Potency, µM (highest dose often 46.1 µM), without a hit: at the top dose activity, negative = inhibition, most hits filed as inhibitors | 410,000 tested, 1.2% active; further: potency means the concentration at half of the fitted maximal effect; on the % scale 0 is the no-effect control and ±100 the full control effect; nearly all actives have a fitted effect of over 65% in size
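HEPG2 CAGA-GFP reporter cells (1000/well, DMEM with 1% FBS) received compounds, then recombinant TGF-beta at 500 pg/mL final for 18 hours at 37 degrees C. Per-cell GFP summed per well was normalised to unstimulated and stimulated DMSO controls before curve fitting.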
HepG2 viability = qHTS for Inhibitors of TGF-b: Cytotox Counterscreen | HepG2 CAGA-GFP viability, ATP luminescence, 18 h | 410,000 tested, 0.76% active | Potency, µM (top dose mostly 46.1 µM), without a hit: top-dose activity change, negative = cytotoxicity, most hits filed as cytotoxic | AID 588856, 2011; further: potency means the concentration at half of the fitted maximal effect
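CellTiter-Glo luminescence gave cytotoxicity after 18 hours at 37 degrees C. The cells were HepG2 CAGA-GFP in 1% FBS DMEM, stimulated with 500 pg/mL TGF-beta after compound addition. %Activity was normalised to no-cell wells (complete cell-killing) and DMSO (no toxicity), and curves were fitted and classified.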
S-ASM inh = Inhibitors of Secretory Acid Sphingomyelinase (S-ASM): qHTS | placental ASM, HMU-PC fluorogenic substrate, 60 min | Potency, µM (doses to about 57.5 µM), without a hit: at the top dose activity change, negative = inhibition, usual class: inhibitors | Sphingomyelin phosphodiesterase (Homo sapiens), P17405 | 340,000 tested, 0.006% active; further: potency means the concentration at half of the fitted maximal effect
Target sequence (P17405 47-631 limits assumed): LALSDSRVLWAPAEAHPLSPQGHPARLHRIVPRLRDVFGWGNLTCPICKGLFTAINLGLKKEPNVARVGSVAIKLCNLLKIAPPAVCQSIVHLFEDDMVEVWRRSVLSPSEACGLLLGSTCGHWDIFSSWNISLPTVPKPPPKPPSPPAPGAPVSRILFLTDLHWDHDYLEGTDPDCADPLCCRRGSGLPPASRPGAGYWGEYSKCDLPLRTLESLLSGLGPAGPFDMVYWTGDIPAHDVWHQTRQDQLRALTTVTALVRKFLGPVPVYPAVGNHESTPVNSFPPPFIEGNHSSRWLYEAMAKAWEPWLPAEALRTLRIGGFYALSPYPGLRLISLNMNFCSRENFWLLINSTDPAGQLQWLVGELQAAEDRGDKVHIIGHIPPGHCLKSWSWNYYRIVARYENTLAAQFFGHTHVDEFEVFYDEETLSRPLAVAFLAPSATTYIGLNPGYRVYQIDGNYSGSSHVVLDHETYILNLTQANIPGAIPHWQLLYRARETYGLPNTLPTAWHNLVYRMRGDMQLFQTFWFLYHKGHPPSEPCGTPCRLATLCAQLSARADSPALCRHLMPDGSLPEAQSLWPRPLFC
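Fluorescence read-out (Ex 386 nm, Em 447 nm) after stopping the reaction at pH 10. Enzyme: ASM from human placenta; substrate HMU-PC0, 9 uM final; 60 min, 37 °C. Compound preincubation 10 min, ambient temperature.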
DT40 TDP1 no CPT = qHTS for Inhibitors of human tyrosyl-DNA phosphodiesterase 1 (TDP1): qHTS in cells in absence of CPT | 420,000 tested, 15% active | AID 686978, 2013 | Potency, µM (series often up to 46.2 µM), for inactives: top-dose activity change, negative = growth inhibition, most hits filed as inhibitors | DT40 Tdp1-/- hTDP1 cells, no CPT, ATP luminescence, 48 h; further: potency means the concentration at half of the fitted maximal effect; on the % scale 0 is the no-effect control and ±100 the full control effect; nearly all actives have a fitted effect of over 55% in size
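Luminescent ATP content (CellTiter-Glo) served as the growth readout. Knockout chicken DT40 cells expressing human TDP1 were exposed to compounds without camptothecin for a minimum 48 hr at 37 °C.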
IL1B secr inh = qHTS for Inhibitors of Inflammasome Signaling: IL-1-beta AlphaLISA Primary Screen | THP-1 LPS/ATP IL-1B secretion, AlphaLISA, 16 h; stronger effect = lower value | 360,000 tested, 4.7% active | activity change, % at 57.5 µM; in the data active means activity change below about -50%; inconclusive means mostly about -30% to -49%; further: on the % scale 0 is the no-effect control and ±100 the full control effect
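Secreted IL-1B measured by AlphaLISA bead assay after 16 h compound exposure of THP-1 cells; compounds (final up to 57.5 uM) added 1 h before LPS (250 ng/mL) and ATP (1.25 mM) stimulation; lower signal means less secretion.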
DT40 TDP1 CPT = qHTS for Inhibitors of human tyrosyl-DNA phosphodiesterase 1 (TDP1): qHTS in cells in presence of CPT | chicken DT40 Tdp1-/-;hTDP1 cells + 20 nM CPT, ATP luminescence, 48 h | Potency, µM (doses to about 46.2 µM), for the others: at the top dose activity change, negative = growth inhibition, hits mostly inhibitors | 420,000 tested, 12% active | AID 686979, 2013; further: potency means the concentration at half of the fitted maximal effect; on the % scale 0 is the no-effect control and ±100 the full control effect; nearly all actives have a fitted effect of over 55% in size
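Chicken DT40 Tdp1-/- cells stably complemented with human TDP1 were seeded at 400 cells/well in medium containing 20 nM camptothecin, exposed to pin-transferred compounds, and grown at 37 °C for at least 48 hr. Viability was read as ATP luminescence.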
Numbers without * were called inactive; i = inactive; ? = inconclusive; / = no result shown; [ ] = dose if it differs, or a comment. Shown are actives, neighbours in structure and some others; about 19% of the full set was active somewhere. Unless noted, the call rests on the fitted dose curve; in most records, active means well fitted curve in the direction sought with a large enough effect; inconclusive means small, poorly fitted or top-dose-only effect, or another doubt; inactive means no such curve, though single readings can be large; an effect the other way counts as inactive or inconclusive.

SMILES | TGFb SMAD3 inh | HepG2 viability | S-ASM inh | DT40 TDP1 no CPT | IL1B secr inh | DT40 TDP1 CPT
O=C1/C(=C/c2ccccc2)SC(=S)N1C1CCS(=O)(=O)C1 (stereo not given) | -29% | -36% | -5% | ? | 18 | 23µM*
CC1CCCCN1Cc1c(O)ccc2c(=O)c(-c3ccccc3Cl)c(C(F)(F)F)oc12 (stereo not given) | -1% | -16% | / | / | / | /
COc1ccccc1CNC(=O)C1CCN(S(=O)(=O)c2ccc(N3CCCC3=O)cc2)CC1 | 6% | 0% | -1% | ? | 1 | -29%
COc1ccc(OC)c(C(=O)N(Cc2cc3cccc(C)c3nc2N2CCC(O)CC2)C2CC2)c1 | / | / | / | ? | / | 4%[9.04 µM]
COc1ccc(C2CC(=O)c3c([nH]c(C(=O)OC(C)C)c3C)C2)cc1OC (stereo not given) | -4% | -4% | 3% | 21µM* | 11 | 23µM*
Cc1ccc2nc(NC(=O)C3=NN(c4ccccc4)C(=O)CC3)sc2c1 | 6% | -15% | -10% | -13% | -18 | -10%
C#CCOCCOCCOCCNc1nc(N2CCOCC2)nc(N2CCN(C(=O)CCCCCCCCCCNC(=O)[C@H]([C@@H](C)CC)n3cc(CCCCN=C(N)N)nn3)CC2)n1 | -19% | -18% | 0% | -11% | ? | -14%
COc1ccc(CN(C)C(=O)c2ccc(COc3ccccc3)cc2)c(OC)c1 | ? | -3% | 28% | 9.2µM* | -8 | 18µM*
COc1cc(NC(=O)Cn2nc(C(F)(F)F)c3c2CCCC3)cc(OC)c1OC | -12% | -39% | 0% | 10µM* | -12 | 23µM*
Cc1csc(-c2cnn(-c3ccccc3)c2NC(=O)c2cccc(C(F)(F)F)c2)n1 | -5% | -2% | -15% | -5% | -11 | -14%
O=C(Nc1ccc(F)c(Cl)c1)C1CCN(c2ncnc3c2nc2n3CCCCC2)CC1 | -14% | -2% | -3% | 18µM* | -20 | ?
COc1ccc(CNC(c2ccccc2)c2ccc(Cl)cc2)cc1 (stereo not given) | 0% | -10% | -2% | 16µM* | 31 | ?
Cc1ccc(C(=O)NCC(C)NC(=O)c2ccc(C)c(C)c2)cc1C (stereo not given) | -7% | -30% | 0% | 26µM* | -26 | ?
CC(C)Oc1cccc(C(=O)C2CCCN(Cc3ccc4nonc4c3)C2)c1 (stereo not given) | 1% | -3% | -4% | -9% | 6 | -15%
CCn1cnc2c1c(=O)n(CC(=O)NCC(F)(F)F)c(=O)n2Cc1ccccc1 | 0% | -3% | 9% | -25% | 0 | -3%
OC(CNCCc1ccccc1)COc1ccc(OCC(O)CNCCc2ccccc2)cc1 (stereo not given) | ? | -90% | 4% | 16µM* | -91* | -92%
Cc1ccc(C)c(CSc2nnc3[nH]c(=O)cc(C)n23)c1 | 2% | 4% | / | 4% | / | 10%
Cn1c(=O)c(=O)n(C)c2cc(S(=O)(=O)Nc3ccc4c(c3)OCCO4)ccc21 | 4% | -3% | 0% | ? | 19 | ?
CCOc1ccc2nc(NC(=O)c3cccnc3)sc2c1 | 11% | -1% | 7% | -12% | -7 | -22%
O=C(NCCOc1nc(N2CCOCC2)nc(N2CCOCC2)n1)Nc1ccc(Cl)cc1 | 11% | -4% | -3% | -25% | -1 | -25%
O=C(CN1CC[n+]2c(-c3cccs3)csc21)c1ccc(-c2ccccc2)cc1 | -8% | -22% | -1% | 8.2µM* | -89* | 9.2µM*
CCCn1c2ccccc2c2cnn(CC(=O)NCCc3ccc(S(N)(=O)=O)cc3)c(=O)c21 | -6% | -1% | / | ? | / | ?
Nc1nc(NCCCN2CCOCC2)nc(Nc2cccc(Cl)c2)c1[N+](=O)[O-] | ? | -20% | -4% | ? | -92* | ?
CCCc1cc(=O)oc2c3c(cc(OCC(=O)NCc4ccncc4)c12)OC(C)(C)CC3 | -2% | -27% | 15% | 21µM* | ? | 6.5µM*
O=C(NCCS(=O)(=O)NCc1cccs1)c1ccccc1 | 9% | -1% | / | -15% | -19 | -4%
SMILES | TGFb SMAD3 inh | HepG2 viability | S-ASM inh | DT40 TDP1 no CPT | IL1B secr inh | DT40 TDP1 CPT
CSC[C@@H]1NC(=S)N(c2ccc(C)cc2)C1=O | -30% | -30% | -11% | 2.3µM* | 0 | 5.2µM*
COc1cc(OC)c(C2Nc3cccc4cccc(c34)N2)c(OC)c1 | ? | -32% | -1% | 15µM* | -16 | 21µM*
Cc1ccc(S(=O)(=O)NCC(=O)NCC(=O)N2CCN(c3ncccn3)CC2)cc1C | ? | -30% | 5% | -17% | 19 | -6%
CCCCOc1ccc(C(=O)NNC(=S)NC(=O)CC)cc1 | -13% | -1% | -7% | 2.6µM* | -96* | 4.6µM*
CCOC(=O)c1cccc(NS(=O)(=O)c2cc(-c3cnc(C4CC4)o3)ccc2C)c1 | 18µM* | -49% | / | 2.1µM* | / | 2.6µM*
S=c1nc(C2CCCCC2)n(-c2ccccc2)[nH]1 | -1% | -9% | 0% | 23µM* | 19 | ?
Cc1ccc(Cl)cc1-n1ncc2c(N3CCCCCC3)ncnc21 | ? | -34% | / | 8.2µM* | / | 5.8µM*
CCOC(=O)c1ccc(NC(=O)CC2C(=O)N(c3cccc(OC)c3)C(=O)N2Cc2cccnc2)cc1 (stereo not given) | -16% | -16% | / | 21µM* | / | 13µM*
O=C(Nc1nc2c(s1)CCCC2)c1ccc(S(=O)(=O)N2CCCc3ccccc32)cc1 | ? | -10% | 3% | ? | -1 | ?
COc1ccc(S(=O)(=O)N(C)C)cc1NC(=O)COC(=O)c1nc2nccc(C)n2n1 | -2% | -7% | 5% | -17% | 9 | 2%
C=CCOc1ccccc1CN1CCC(n2nccc2NC(=O)C2CC2)CC1 | 13% | -12% | 0% | 0% | -4 | 5%
O=C(OCc1nnc(-c2ccc([N+](=O)[O-])cc2)o1)C1CCN(C(=O)c2ccc(F)cc2)CC1 | 2% | -2% | -4% | -1% | 1 | -27%
COc1ccc(CN(Cc2cc3cccc(C)c3n3nnnc23)C(=O)N2CCOCC2)cc1 | 0% | -6% | 2% | ? | 7 | 16µM*
Cc1ccsc1C(=O)NNC(=O)CCN1CCN(c2ccccc2)CC1 | 10% | 2% | 0% | 1% | 12 | 0%
NS(=O)(=O)c1cccc(NC(=O)CC23CC4CC(C2)CC(CC(=O)Nc2cccc(S(N)(=O)=O)c2)(C4)C3)c1 | -7% | -4% | -5% | -6% | 1 | 0%
